From ChEMBL document CHEMBL5308504, “Tm Shift (DSF) assay results for EUbOPEN Chemogenomics Library” (2023)

Columns and labels:
[1] = target: Bromodomain-containing protein 4 (Homo sapiens) (UniProt O60885); conditions: Compound concentration 20.0 uM, Protein concentration 2.0 uM, Result type QC Liability
[2] = target: T1, Transcription intermediary factor 1-alpha (Homo sapiens) (UniProt O15164); conditions: Compound concentration 20.0 uM, Protein concentration 2.0 uM, Result type QC Liability
T1 sequence (whole entry): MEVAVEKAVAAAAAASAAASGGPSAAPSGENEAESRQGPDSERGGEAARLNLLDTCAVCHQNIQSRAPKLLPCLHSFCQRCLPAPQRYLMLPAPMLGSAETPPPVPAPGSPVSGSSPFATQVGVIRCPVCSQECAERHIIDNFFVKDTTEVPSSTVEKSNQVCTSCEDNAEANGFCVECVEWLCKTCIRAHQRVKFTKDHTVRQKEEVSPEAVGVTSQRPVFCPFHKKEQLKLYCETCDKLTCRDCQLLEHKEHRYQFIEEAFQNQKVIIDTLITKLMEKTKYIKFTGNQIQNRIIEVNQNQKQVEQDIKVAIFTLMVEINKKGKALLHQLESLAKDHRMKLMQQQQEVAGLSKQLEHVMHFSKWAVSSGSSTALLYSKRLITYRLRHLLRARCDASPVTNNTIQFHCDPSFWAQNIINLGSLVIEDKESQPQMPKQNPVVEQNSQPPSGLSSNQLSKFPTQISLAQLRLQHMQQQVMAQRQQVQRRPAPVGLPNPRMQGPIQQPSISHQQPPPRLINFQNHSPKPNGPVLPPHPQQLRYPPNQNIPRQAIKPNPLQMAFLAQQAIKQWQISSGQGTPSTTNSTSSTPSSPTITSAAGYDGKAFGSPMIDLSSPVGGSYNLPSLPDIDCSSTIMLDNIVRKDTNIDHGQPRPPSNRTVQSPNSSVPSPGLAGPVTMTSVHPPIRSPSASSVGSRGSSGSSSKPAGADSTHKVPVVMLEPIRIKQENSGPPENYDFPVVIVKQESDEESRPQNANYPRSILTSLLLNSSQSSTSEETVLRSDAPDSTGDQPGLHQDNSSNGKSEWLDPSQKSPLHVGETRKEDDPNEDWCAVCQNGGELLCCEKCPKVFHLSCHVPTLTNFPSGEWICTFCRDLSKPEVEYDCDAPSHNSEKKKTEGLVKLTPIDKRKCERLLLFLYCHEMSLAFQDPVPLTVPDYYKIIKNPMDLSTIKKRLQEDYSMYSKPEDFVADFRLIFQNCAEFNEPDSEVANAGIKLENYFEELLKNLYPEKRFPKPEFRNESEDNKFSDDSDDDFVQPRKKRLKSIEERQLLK

Row | SMILES | ΔTm [1] [°C] | ΔTm [2] [°C]
1 | COc1ccc(-c2c(-c3ccccc3)oc3ncnc(O[C@H](C)CCCCC(=O)O)c23)cc1 | -0.98 | -1.53
2 | CCS(=O)(=O)Nc1cccc(Oc2cc(F)cc(Nc3ccc(I)cc3F)c2NS(=O)(=O)C2CC2)c1 | -2.86 | 3.45
3 | COc1ccc(C(=O)N[C@H](C)c2cccc(C(=O)Nc3nc4c(s3)CN(C)CC4)c2)cc1C | -1.18 | -2.54
4 | Fc1ccc(-c2nc(-c3c(F)cccc3F)[nH]c2-c2ccncc2)cc1 | 0.95 | -2.15
5 | Cc1nc2cccnc2n2c(-c3cc([C@@]4(O)CCCOC4)ccc3Cl)nnc12 | -1.99 | 0.37
6 | CCc1ccc(-c2ncn(CC3(F)CCN(C)CC3)c2-c2ccnc3[nH]ccc23)nc1 | -2.66 | -2.61
7 | O=C(O)C[C@H]1CCn2c1c(Sc1ccc(Cl)cc1)c1ccc(F)cc12 | 0 | -1.67
8 | CN(C)C/C=C/C(=O)Nc1cc2c(Nc3ccc(F)c(Cl)c3)ncnc2cc1OC[C@@H]1CCCO1 | -0.58 | -0.17
9 | CNc1ncc2cc(-c3ccc(-c4cccc(C)n4)cc3Cl)c(=O)n(C[C@H]3OC[C@H](N)CO3)c2n1 | -1.96 | -2.28
10 | COc1c(NC(=O)c2cc3cccc(Oc4ccnc(C(=O)N5CCN(C)CC5)c4)c3n2C)cc(C(C)(C)C)cc1NS(C)(=O)=O | -2.76 | -2.21
11 | N#CC[C@H](C1CCCC1)n1cc(-c2ncnc3[nH]ccc23)cn1 | -0.65 | -1.72
12 | CCN(C(=O)CO)[C@H]1CN(/C(=N\C#N)Nc2cccc(OC(F)F)c2)N=C1c1ccc(Cl)c(Cl)c1 | 3.5 | 0.3
13 | CC(=O)c1c(C)c2cnc(Nc3ccc(N4CCN(CCOCCOCCOCCNC(=O)COc5cccc6c5C(=O)N(C5CCC(=O)NC5=O)C6=O)CC4)cn3)nc2n(C2CCCC2)c1=O (configuration not stated) | -1.51 | 0.27
14 | CP(C)(=O)c1ccc(CNC(=O)C2CCN(S(=O)(=O)c3cc(Cl)cc(Cl)c3)CC2)cc1 | -2.43 | 0.94
15 | COc1cc(C(=O)NCCOCCOCCOCC(=O)N[C@H](C(=O)N2C[C@@H](O)C[C@H]2C(=O)NCc2ccc(-c3scnc3C)cc2)C(C)(C)C)ccc1Nc1ncc(C(F)(F)F)c(Oc2cccc3c2C(=O)CC3)n1 | 0.11 | 2.2
16 | O=C(O)C[C@H]1CC[C@H](c2ccc(NC(=O)c3nnc(Nc4ccc(F)c(F)c4)o3)cc2)CC1 | -0.2 | 0.52
17 | C[S+]([O-])c1ccc(-c2nc(-c3cccc(I)c3)c(-c3ccncc3)[nH]2)cc1 (configuration not stated) | -3.51 | -2.56
18 | Cc1cc(S(=O)(=O)N2CC(C)(C)c3cc(-c4ccc(C(F)(F)F)cc4)ccc32)ccc1OCC(=O)O | 0.64 | 0.9
19 | COc1cc(-c2cc3ncccc3c(OC[C@H]3CNC(=O)C3)n2)cc(OC)c1OC1CCOCC1 | -1.76 | -2.27
20 | COc1cc(-c2cc3ncccc3c(O[C@@H](C)[C@H]3CNC(=O)C3)n2)cc(OC)c1OC | 1.39 | 0.27
21 | COc1ccc(CC[C@@H](OC(=O)[C@@H]2CCCCN2C(=O)[C@H](c2cc(OC)c(OC)c(OC)c2)C2CCCCC2)c2cccc(OCCN3CCOCC3)c2)cc1OC | -4.68 | -1.51
